Data on 26 compounds can be found in publication PMC5540273 (PLoS ONE, 2017).
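Note: KINOMEscan kinase panel screen.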

The test concerns PAK7. To be noted: concentration: 1 μM,replicates: in singlicate; n = 1.
For `CCn1c(-c2nonc2N)nc2c(C#CC(C)(C)O)nc(OCCN)cc21.Cl.Cl` [GSK902056], the “%Inh” value came to 93.4%.
Consider `COc1ccc(C[C@@H](CN)NC(=O)c2cc(Br)c(-c3ccnc4[nH]ccc34)s2)cc1.Cl.Cl` [GSK1389063], for which the “%Inh” value was 98.7%.
With `Cc1ccc2c(-c3ccncc3)c(-c3ccc(F)cc3)nn2c1.Cl` [GW461484] the figure was 4%; with `Cl.Cl.NC[C@H](Cc1ccc(C(F)(F)F)cc1)NC(=O)c1cc(Br)c(-c2ccnc3[nH]ccc23)s1` [GSK1487252], 33%.
With `O=C(NCCCN1CCOC1=O)c1cnc(NCc2cc(Cl)ccc2Cl)nc1NC1CCCC1` the figure was 2%; with `C=CC(=O)Nc1cc2c(Nc3ccc(F)c(Cl)c3)ncnc2cc1OCCCN1CCOCC1` [GW781483], 0%; with `NC(=O)c1cc(-c2ccccc2)cc2c(C3CCNCC3)c[nH]c12` [GSK301362], 4%.
Consider `C[C@@H]1CCN(C(=O)CC#N)C[C@@H]1N(C)c1ncnc2[nH]ccc12`, for which the “%Inh” value is 0%.
With `Cc1occc1-c1nc(N)c(OC[C@@H](N)Cc2c[nH]c3ccccc23)cc1-c1cc2c(C)n[nH]c2cn1` [GSK1660450] the figure was 9%; with `C[C@H]1Oc2cc(cnc2N)-c2c(nn(C)c2C#N)CN(C)C(=O)c2ccc(F)cc21`, 11%; with `CN(C)CC(O)COc1ccc(Nc2nccc(-c3cnn4nc(N5CCOCC5)ccc34)n2)cc1` (centres unmarked) [GW767488], 9%.
With `CCN(CC)CCCCNc1ncc2cc(-c3c(Cl)cccc3Cl)c(NC(=O)NC(C)(C)C)nc2n1` the figure was 16%; with `Cl.Cl.NC[C@H](CC1CCCCC1)NC(=O)c1cc(Br)c(-c2ccnc3[nH]ccc23)s1` [GSK1581427], 42%; with `CN(C)CCOc1ccc(-c2cc(-c3c[nH]nc3-c3ccccn3)ccn2)cc1` [GW835314], 4%.
With `CNC(=O)c1ccccc1Sc1ccc2c(/C=C/c3ccccn3)n[nH]c2c1` the figure was 40%.
In the case of `O=C(NCCNc1ccnc(NCc2ccc(F)cc2)n1)c1cc2ccccc2s1` [GSK1379944], the “%Inh” value is 0%.
With `Cc1cc2cn[nH]c2cc1-c1cccc2c(N)c(C(N)=O)nnc12` the figure was 0%; with `CC(C)N1C(=O)Cc2cc(Nc3ncc(C(F)(F)F)c(NCc4cccc(S(C)(=O)=O)c4)n3)ccc21`, 25%; with `Cl.Oc1cc(-c2nc(-c3ccccc3)[nH]c2-c2ccncc2)ccc1Cl` [SB-386023], 1%.
With `CC(C)Nc1cc(-c2ccc3c(N)n[nH]c3c2)nc(N)n1` [GSK2221681] the figure was 0%.
With `Cc1ccc(-n2nc(C(C)(C)C)cc2NC(=O)Nc2ccc(OCCN3CCOCC3)c3ccccc23)cc1` [GW839464], the “%Inh” value is 0%.
With `C[C@@H](Oc1cc(-c2cnn(C3CCNCC3)c2)cnc1N)c1c(Cl)ccc(F)c1Cl` the figure was 0%; with `Cc1n[nH]c2ccc(-c3cc(OC[C@@H](N)Cc4ccccc4)cnc3-c3ccoc3)cc12.O=C(O)C(F)(F)F.O=C(O)C(F)(F)F` [GSK507358], 56%; with `Cl.Cl.Nc1nc(-c2ccc3c(N)n[nH]c3c2)cc(N2CCCC(NC(=O)c3ccccc3)C2)n1` (centres unmarked) [GSK2286775], 0%.
With `Cc1cc(C(=O)Nc2ccc(Oc3ccc4nc(NC(=O)C5CC5)cn4n3)cc2)nn1-c1ccccc1` the figure was 0%; with `Nc1nc(Nc2ccccc2)cc(-c2ccc3c(N)n[nH]c3c2)n1` [GSK2225749], 0%.
